In PubChem BioAssay (NCATS):
A number with no mark means an inactive call. Results filed as inconclusive are left out. Active and inactive are the calls of the source. Calls follow the shape of the dose curve; as a rule, active = well fitted activation curve with a large enough effect; inconclusive = small, poorly fitted or top-dose-only effect; inactive = flat fitted curve, though single readings scatter.

test: Cellular Toxicity (caspase-3) Mesangial (AID 660); conditions: mesangial cells, normalized: DMSO 0%, 100 µM tamoxifen 100%; series mostly up to 91.7 µM; caspase-3 activation: at the top concentration;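 also: combined caspase 3 and 7 activity read by Caspase-Glo luminescence; cells exposed to compound for 16 h before the caspase read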
Procedure, shortened: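 Concentration-response qHTS: compound-induced rise in caspase 3/7 luminescence in human mesangial cells after 16 h, normalized to DMSO and 100 uM tamoxifen controls.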

| SMILES | caspase-3 activation [%] | outcome |
| --- | --- | --- |
| CCCC(CCC)C(=O)O | 0.765 | – |
| CC(=O)Oc1ccccc1C(=O)O | – | inactive |
| NS(=O)(=O)c1cc2c(cc1Cl)NC=NS2(=O)=O | 0.23 | – |
| Cn1cnc([N+](=O)[O-])c1Sc1ncnc2nc[nH]c12 | 1.48 | – |
| NC(N)=NC(=O)c1nc(Cl)c(N)nc1N | -1.35 | – |
| NC(=O)c1cnccn1 | 0.107 | – |
| O=c1[nH]cnc2[nH]ncc12 | -1.05 | – |

test: Cellular Toxicity (caspase-3) SK-N-SH (AID 661); conditions: SK-N-SH caspase-3 activation, qHTS, DMSO as zero, staurosporine as full; series mostly up to 91.7 µM; caspase-3 activation: at the top concentration;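 also: cells exposed to compound for 16 hours; 0% = DMSO basal and 100% = 10 µM staurosporine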
Procedure, shortened: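 Caspase 3/7 activation is measured as a luminescence increase from aminoluciferin released by substrate cleavage in SK-N-SH cells after 16 hr compound treatment; values are AC50 from concentration-response curves.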

| SMILES | caspase-3 activation [%] | outcome |
| --- | --- | --- |
| CCCC(CCC)C(=O)O | -1.14 | – |
| CC(=O)Oc1ccccc1C(=O)O | – | inactive |
| NS(=O)(=O)c1cc2c(cc1Cl)NC=NS2(=O)=O | 0.0851 | – |
| Cn1cnc([N+](=O)[O-])c1Sc1ncnc2nc[nH]c12 | 3.16 | – |
| NC(N)=NC(=O)c1nc(Cl)c(N)nc1N | -0.369 | – |
| NC(=O)c1cnccn1 | -0.418 | – |
| O=c1[nH]cnc2[nH]ncc12 | 0.674 | – |

test: Cellular Toxicity (caspase-3) H-4-II-E (AID 663); conditions: H-4-II-E rat hepatoma, scaled: DMSO 0%, 100 µM tamoxifen 100%; series mostly up to 92.2 µM; caspase-3 activation: at the top concentration;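 also: cells exposed to compound for 16 hr before readout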
Procedure, shortened: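 Luminescence from caspase-cleaved aminoluciferin substrate, read 20 min after reagent addition, reports caspase 3/7 activation in rat H-4-II-E cells after 16 hr compound exposure. Normalized to DMSO (basal) and 100 uM tamoxifen (100%); AC50 from Hill fits.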

| SMILES | outcome | caspase-3 activation [%] |
| --- | --- | --- |
| CC(=O)Oc1ccccc1C(=O)O | inactive | – |
| NS(=O)(=O)c1cc2c(cc1Cl)NC=NS2(=O)=O | – | 0.847 |
| Cn1cnc([N+](=O)[O-])c1Sc1ncnc2nc[nH]c12 | – | 22.7 |
| NC(N)=NC(=O)c1nc(Cl)c(N)nc1N | – | 0.835 |
| NC(=O)c1cnccn1 | – | 0.0618 |
| O=c1[nH]cnc2[nH]ncc12 | – | 0.429 |
